This passage reports Potency results from PubChem BioAssay AID588590 (National Center for Advancing Translational Sciences (NCATS), 2011).

“And” between values parts separate entries of the source, which are not always exact repeats. Identical values can stand only once. Screen size: about 390,000 compounds; about 4,000 (1%) were called active. A call without a number means that no potency is given here. Inconclusive results (about 7%) are left out. The call rests on the fitted dose curve; in most records, active means well fitted inhibition curve with a large enough effect; inconclusive means small, poorly fitted or top-dose-only effect, or another doubt; inactive means no such curve, though single readings can be large or run the other way. For the sample, actives were picked, then their nearest neighbours and some compounds at random. Where a structure was tested more than once in an assay, its records may differ in their call.
Potency means the concentration at half of the fitted maximal effect.

Sequence of DNA polymerase iota (Homo sapiens) (Q9UNA4 whole entry, looked up): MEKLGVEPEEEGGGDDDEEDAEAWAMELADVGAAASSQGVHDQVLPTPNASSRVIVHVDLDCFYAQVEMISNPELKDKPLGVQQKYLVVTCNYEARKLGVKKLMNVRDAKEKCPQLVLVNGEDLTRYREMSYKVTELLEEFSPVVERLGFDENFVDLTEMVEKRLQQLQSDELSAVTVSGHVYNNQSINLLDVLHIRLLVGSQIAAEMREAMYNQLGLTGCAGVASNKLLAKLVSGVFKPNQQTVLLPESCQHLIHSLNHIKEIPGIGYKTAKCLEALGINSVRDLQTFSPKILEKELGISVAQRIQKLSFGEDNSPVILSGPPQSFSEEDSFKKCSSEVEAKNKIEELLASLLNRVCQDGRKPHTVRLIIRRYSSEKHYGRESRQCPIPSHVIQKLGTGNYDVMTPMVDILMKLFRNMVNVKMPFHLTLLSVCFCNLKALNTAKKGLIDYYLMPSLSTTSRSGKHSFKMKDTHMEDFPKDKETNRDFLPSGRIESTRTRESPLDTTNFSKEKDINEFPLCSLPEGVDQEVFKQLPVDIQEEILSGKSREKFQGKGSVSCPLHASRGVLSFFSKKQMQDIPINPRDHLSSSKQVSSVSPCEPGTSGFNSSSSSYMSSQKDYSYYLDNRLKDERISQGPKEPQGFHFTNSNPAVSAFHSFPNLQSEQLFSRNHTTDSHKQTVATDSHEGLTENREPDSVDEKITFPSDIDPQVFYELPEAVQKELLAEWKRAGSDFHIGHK

The test has as its target DNA polymerase iota (Homo sapiens) (UniProt Q9UNA4). The experiment in a line: qHTS for Inhibitors of Polymerase Iota. To be noted: Pol iota fluorescent replication assay, 10 min; series mostly up to 115 µM. The essentials:
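Pol iota at 10 nM preincubated 15 min with compounds at room temperature; reaction started with fluorescent substrate, 50 nM final. Fluorescence read kinetically at 0 and 10 min; buffer-only wells as negative control.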
(In qHTS, concentration-response curves come from the screen itself.)
Consider `CC(=O)c1ccc[n+](C(C)CCC(C)[n+]2cccc(C(C)=O)c2)c1` (stereo not given), for which the Potency entry was “inactive”.
Next, `O=C(Cc1cccs1)Nc1ccc([N+](=O)[O-])cc1`: “inactive”.
`CCc1cccc(-n2nnc(-c3nsc(NC(=O)c4ccc(C)cc4)n3)c2C)c1`: the Potency result was “inactive”.
The same measure for `Oc1ccccc1-c1nc2ccc(Cl)cn2c1Nc1ccc2c(c1)OCCO2`: “inactive”; for `COc1cccc2c1cc1c(=O)n(CC(=O)N3CCN(c4ccccc4)CC3)nc(C)n12`: “inactive”; for `Cc1cc(C)c(-c2csc(NC(=O)CCCc3nc4ccccc4c(=O)[nH]3)n2)c(C)c1`: “inactive”.
Next, `Cc1ccc(/C=N/NC(=O)Cn2nc(C)c(Br)c2C)o1`: “inactive”; `O=C(CSc1ccccc1)Nc1cccc(S(=O)(=O)N2CCOCC2)c1`: “inactive”; `COc1ccc(Cc2nnc(NC(=O)c3cc(OC)c(OC)c(OC)c3)s2)cc1OC`: “inactive”.
The same measure for `CC(C)(C)C(=O)OCc1nc(-c2ccc(O)c(O)c2)cs1`: 31.6 µM (active).
On to `O=C(O)CCCCCCCCc1cn(CN2C(=O)c3ccccc3C2=O)nn1`, for which the Potency entry was “inactive”.
The same measure for `CSc1nnc(SCc2nc3sc(C(=O)O)c(C)c3c(=O)[nH]2)s1`: 3.98 µM (active); for `CCOC(=O)C1CCC(CN(Cc2ccc(OC)cc2)S(=O)(=O)c2ccc(F)c(C(=O)Nc3cc(C)ccc3C)c2)CC1` (stereo not given): “inactive”.
Next, `CCN(CC)C(=O)CSc1nc2ccsc2c(=O)n1Cc1ccccc1Cl`: “inactive”; `Cc1ccc(-c2nnc(Nc3ccc(OCC(N)=O)cc3)c3ccccc23)cc1S(=O)(=O)NCC1CCCO1` (stereo not given): “inactive”; `O=C(NCc1ccccc1)c1cc(-c2cccc(Cl)c2)on1`: “inactive”.
Next, `O=c1[nH]n2c(=O)c3c([nH]c2c1N=Nc1ccccc1)CCC3`: 50.1 µM (active).
With `CC(C)(C)c1ccc(C(=O)NCC(c2ccco2)S(=O)(=O)c2ccc(F)cc2)cc1` (stereo not given), the Potency entry was “inactive”.
The same measure for `O=C(NC(=S)Nc1cc(C(F)(F)F)ccc1N1CCOCC1)c1ccc(-c2cccc(Cl)c2)o1`: “inactive”; for `CCc1nnc(NC(=O)Cc2cccs2)s1`: 11.2 µM (active); for `O=C(CSc1nc(=O)n2ccccc2n1)Nc1ccc2c(c1)OCCO2`: “inactive”.
Regarding `CCOc1c(Br)cc(/C=C2\C(=O)N(CCC#N)N=C2C)cc1OC`, the Potency was 0.794 µM (active).
As to `CC1=C(C(=O)OCc2ccc(C)cc2)C(c2ccccc2Cl)CC(=O)N1` (stereo not given), the Potency result is “inactive”.
Next, `CCOc1ccc(NC(=O)c2ccc(NC(=O)CN3C(=O)C(=O)N(CC(C)C)C3=O)cc2)cc1`: “inactive”; `O=C(CCc1n[nH]c(=O)[nH]c1=O)N/N=C/c1ccc(Br)o1`: “inactive”; `CCOc1cc2[nH]c(=O)n(Cc3ccc(C(=O)NCCN(CC)CC)cc3)c(=O)c2cc1OCC`: “inactive”.
The same measure for `CS(=O)(=O)c1ccc(C(=O)OCC(=O)NNC(=O)COc2ccc(Cl)cc2)cc1`: 79.4 µM (active); for `COc1ccccc1-c1ccnc2[nH]n(-c3ccccc3)c(=O)c12`: “inactive”.
The same measure for `CCOC(=O)C1CCCN(C(=O)Cn2ncc3c(C)n(Cc4ccc(F)cc4)c(C)c3c2=O)C1` (stereo not given): “inactive”; for `O=C(Nc1ccc([N+](=O)[O-])cc1)c1cnn2c1NC(=C1CC1)C=C2C(F)F`: “inactive”.
With `Cc1ccc(C(=O)NNc2ncnc3ccccc23)cc1`, the Potency entry is “inactive”.
Next, `COc1ccc(-c2ccnc(SCC(=O)N3CCOCC3)n2)cc1`: “inactive”; `NC(=O)C[n+]1cccc(C(N)=O)c1`: “inactive”; `O=C(CN1CCN(S(=O)(=O)c2cc(Cl)ccc2Cl)CC1)c1ccc(O)c(O)c1`: 10 µM (active).
The same measure for `CC1(C)Cc2ccccc2-c2c[nH]c(=O)n21`: “inactive”; for `CC(CCCc1ccccc1)NC(=O)c1nn(-c2ccc(Cl)cc2)nc1CO` (stereo not given): “inactive”.
Regarding `CCc1ccc(NC(=O)CN2C(=O)C(c3ccccc3)=NC23CCCCCC3)cc1`, the Potency entry is “inactive”.
Next, `CCCN1CCN(C(=O)Cn2ncc3ccccc32)CC1`: 39.8 µM (active); `CCCN1CCC(=O)N(C(CSc2ccc(OC)cc2)Cc2ccccc2)CC1` (stereo not given): “inactive”; `COc1ccc(OC)c(CNC(=O)CN2C(=O)CCn3nc(-c4cn(C)c5ccccc45)cc32)c1`: “inactive”.
Next, `Cc1cc(C(=O)Nc2ccc(C)c(S(=O)(=O)N3CCOCC3)c2)c2ccccc2n1`: “inactive”; `Cn1c(=O)sc2cc(NS(=O)(=O)c3ccc(C(C)(C)C)cc3)ccc21`: “inactive”.
Turning to `CN(C)c1ccc(/C=C/c2sc3ccccc3[n+]2CCCCBr)cc1`, the Potency result is “inactive”.
With `CCOc1ccc(CCNC(=O)c2csc3c2CCCCC3)cc1`, the Potency result was “inactive”.
Next, `O=C(COC(=O)c1cccnc1Cl)NC(=O)NC1CCCCC1`: “inactive”; `Cc1ccc(S(=O)(=O)CCC(=O)OCC(=O)N(C)C2CCS(=O)(=O)C2)cc1` (stereo not given): “inactive”; `Cc1cccc(-n2ccnc2SCC(=O)Nc2cccc3ccccc23)c1C`: “inactive”.
Next, `O=C(CCNC(=O)c1ccccc1)NN=Cc1ccc(Br)o1`: 35.5 µM (active); `COC(=O)c1ccc(NC(=O)CCc2c(C)nn(-c3ccc(N4CCCC4)nn3)c2C)cc1`: “inactive”; `Cc1ccc(Cl)cc1NC(=O)Cc1ccc(-n2c(C)nc3cccnc32)cc1`: “inactive”.
With `Cc1ccc(C)c(NC(=O)C2Cc3ccccc3CN2C(=O)OCc2ccccc2)c1` (stereo not given), the Potency entry was “inactive”.
Next, `CC(=O)N1CCCc2cc(S(=O)(=O)N3CCC(C(=O)NC4CCCCC4)CC3)ccc21`: “inactive”; `Cc1ccccc1C(=O)NCc1nc(-c2ccc(Cl)cc2)no1`: “inactive”.
The same measure for `CN(C)NC(=O)C(NC(=O)c1ccc(N)cc1)C12CC3CC(CC(C3)C1)C2` (stereo not given): 35.5 µM (active).
As for `Cc1ccc(-c2nn3c(=O)cc(CN4CCN(C(=O)Nc5cccc(C(F)(F)F)c5)CC4)nc3s2)cc1`, the Potency entry was “inactive”.
The same measure for `O=C(CN1C(=O)c2cccc3cccc(c23)C1=O)N1CCCCC1`: “inactive”; for `CCc1ccc(OCCCn2c(CCCNC(=O)C3CCCCC3)nc3ccccc32)cc1`: “inactive”.
The same measure for `COc1ccccc1N1CCN(C(=O)C2Cc3ccccc3CN2C(=O)c2ccco2)CC1` (stereo not given): “inactive”; for `CCCCN(C)c1nnc(NC(=O)Nc2ccc(Br)c(C)c2)s1`: “inactive”.
For `Cc1ccc(Cc2c(C)nc3nc(SCC(=O)NCCN4CCOCC4)nn3c2C)cc1`, the Potency result is “inactive”.
Consider `CCN(CC)c1nc(C#N)nc(OC)n1`, for which the Potency entry is “inactive”.
Next, `CCOc1ccccc1NC(=O)CCn1cnnn1`: “inactive”.
The same measure for `O=C1COc2c1ccc(O)c2O`: 17.8 µM (active).
The same measure for `Cc1ccc(S(=O)(=O)N2CCCc3cc(NS(=O)(=O)c4cc(C)ccc4C)ccc32)cc1`: “inactive”.
As for `O=C(CN1C(=O)c2cccc3cccc1c23)Nc1ccccc1`, the Potency entry was “inactive”.
For `O=c1c2c(-c3ccccc3)ccnc2[nH]n1-c1ccccc1`, the Potency entry is “inactive and 89.1 µM (active)”.
For the compound `CCOc1ccccc1CNC(=O)c1ccc(-n2c(C)cc3c2CCC(C)C3)cc1` (stereo not given), the Potency result is “inactive”.
As for `O=C(COC(=O)c1cc(=O)[nH]c2ccccc12)Nc1nc(-c2cccc(Br)c2)cs1`, the Potency entry was “inactive”.
`CC(C)(C)OC(=O)N(Cc1ccco1)S(=O)(=O)c1ccccc1Br`: the Potency result was “inactive”.
On to `O=C(Cc1ccccn1)c1ccc(O)cc1O`, for which the Potency entry was “inactive”.
Next, `C=CC1C(OC2OC(CO)C(O)C(O)C2O)OC=C(C(=O)OC)C1CC1CC(=O)CC(CC(=O)CCc2ccc(O)cc2)O1` (stereo not given): “inactive”.
Next, `CCOC(=O)N1CCC(c2cc(=O)n(-c3ccccc3)[nH]2)CC1`: 1.41 µM (active).
Next, `O=C(COc1ccccc1)Nc1ccc(N2CCN(C(=O)c3cccs3)CC2)cc1`: “inactive”.
In the case of `Cc1cc2nn(-c3ccc(Cl)cc3)nc2cc1NC(=O)C(C)C`, the Potency result was “inactive”.
Turning to `O=C(COC(=O)CCc1ccc(S(=O)(=O)N2CCOCC2)cc1)Nc1cccc(Cl)c1`, the Potency entry is “inactive”.
The same measure for `CCc1ccc(S(=O)(=O)c2nnn3c2nc(NCc2ccccc2OC)c2cc(Cl)ccc23)cc1`: “inactive”.
`O=C(CSCc1cnn(-c2ccccc2)c1-n1cccc1)NCc1ccccc1Br`: the Potency result is “inactive”.
Next, `O=C(NC1CC(=O)N(c2ccccc2)C1)c1ccco1` (stereo not given): “inactive”; `COc1ccc(NC(=O)C2CCCN(S(=O)(=O)c3cccc4nonc34)C2)cc1Cl` (stereo not given): “inactive”; `COc1ccc(NC(=O)CN2C(=O)C(c3ccccc3)=NC23CCCCCC3)cc1OC`: “inactive”.
The same measure for `CCC(=O)N1CCc2cc(Br)cc(S(=O)(=O)CCC(=O)NCc3ccccc3OC)c21`: “inactive”; for `CCOc1cc(C(=O)NCCc2csc3nc(-c4ccc(C)cc4)nn23)cc(OCC)c1OCC`: “inactive”.
With `COC(=O)COc1ccc2c(c1C)O/C(=C\c1ccco1)C2=O`, the Potency is 89.1 µM (active).
`O=C1C(Cl)=C(Oc2ccccc2)C(=O)c2ccccc21`: the Potency was 1.78 µM (active).
Turning to `CCOC(=O)c1ccc(NC(=O)CCS(=O)(=O)c2ccc(C)cc2)cc1`, the Potency result is “inactive”.
Next, `O=C(C[n+]1ccncc1)c1ccc2c(c1)CCCC2`: “inactive”.
For `COc1cccc(CNC(=O)c2ccc3c(c2)sc2nc(-c4cccc(OC)c4)cn23)c1`, the Potency result is “inactive”.
The same measure for `Cc1cccc(C(C)C)c1NC(=O)C(NS(=O)(=O)c1cccc2nsnc12)c1ccccc1` (stereo not given): “inactive”; for `COc1ccccc1C(=O)OCc1cc(=O)n2nc(-c3cccs3)sc2n1`: 79.4 µM (active); for `COc1ccc(CCn2c3c(c(=O)[nH]c2=S)CN(C(C)C)CN3)cc1OC`: “inactive”.
The same measure for `CC(=O)c1cc(-c2ccccc2)[nH]c1N1CCCC1`: “inactive”.
As for `COc1ccc(OC)c(NC(=O)CN2CCCN(Cc3cc(C)ccc3C)S2(=O)=O)c1`, the Potency entry is “inactive”.
Next, `O=C(Nc1ccc(OC(F)(F)F)cc1)C1CCCN(S(=O)(=O)c2ccc(Br)s2)C1` (stereo not given): “inactive”.
The same measure for `CS(=O)(=O)N(CC(=O)NCc1ccco1)c1ccc2c(c1)OCO2`: 70.8 µM (active); for `Cn1c(=O)c2c(-c3ccccc3Br)n(Cc3ccccc3)cc2n(C)c1=O`: “inactive”.
The same measure for `Cc1ccc(-c2ccnc3[nH]n(-c4ccccc4)c(=O)c23)cc1`: “inactive”; for `CNc1ccc(-c2nc(-c3ccco3)no2)cc1[N+](=O)[O-]`: “inactive”.
Consider `CCc1nnc(NC(=O)CCC(=O)NCc2ccccc2OC)s1`, for which the Potency result was “inactive”.
For the compound `O=C(Nc1cccc(F)c1)c1cc(-c2ccco2)nc2ccccc12`, the Potency was 50.1 µM (active).
Next, `O=C(Cn1ncn2nc(-c3cccs3)cc2c1=O)NCc1cccc(Br)c1`: “inactive”.
